# Screens as filed in PubChem.
# Shown are actives, neighbours in structure and some others; about 2.4% of the full set was active somewhere.
# WRN helicase inh: inhibitors of human WRN helicase; Q14191; WRN helicase unwinding, fluorescent forked duplex, kinetic; Potency, µM (titrated, usually from 114 µM), for inactives: at the highest dose activity change, negative = inhibition, most hits filed as inhibitors; 360,000 compounds, 0.46% hits; AID 651768; also: % is scaled to controls: 0 for no effect and ±100 for the full control effect; nearly all actives have a fitted effect of over 55% in size
#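 WRN at 20 nM final was preincubated with compound for 15 min at room temperature; reaction started with 100 nM forked duplex oligonucleotide carrying fluorophore and quencher plus 2 mM ATP (final). Unwinding followed kinetically by red fluorescence (ex 525/em 598 nm).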
# Pol iota inh: DNA polymerase iota (human) inhibition. Potency, µM (doses to about 115 µM), for inactives: top-dose activity, negative = inhibition, hits mostly inhibitors. Q9UNA4. Pol iota fluorescent replication assay, 10 min. 390,000 compounds, 1% hits. AID 588590
#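 Pol iota at 10 nM preincubated 15 min with compounds at room temperature; reaction started with fluorescent substrate, 50 nM final. Fluorescence read kinetically at 0 and 10 min; buffer-only wells as negative control.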
# Pol beta inh: DNA polymerase beta (human) inhibition | P06746 | Pol beta primer extension/strand displacement, fluorescence kinetic | Potency, µM (doses to about 114 µM), for inactives: at the top dose activity change, negative = inhibition, usual class: inhibitors | 340,000 compounds, 1.3% hits | AID 485314; also: % is scaled to controls: 0 for no effect and ±100 for the full control effect
#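 Curves were derived by four-parameter Hill fits of normalized qHTS data. The kinetic fluorescent primer-extension read was taken at 0 and 10 min after 50 nM substrate, following a 15 min room-temperature preincubation of 10 nM enzyme with compounds.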
# FEN1 inh-1: human FEN1 inhibition. 390,000 compounds, 0.35% hits. Recombinant FEN1 flap cleavage, fluorescence, 15 min. Potency, µM (doses to about 114 µM), without a hit: top-dose activity change, negative = inhibition, hits mostly inhibitors. AID 588795. P39748; also: % is scaled to controls: 0 for no effect and ±100 for the full control effect; nearly all actives have a fitted effect of over 65% in size
#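 Recombinant FEN1 (10 nM) was preincubated with pin-transferred compounds for 15 min at room temperature, then flap DNA substrate (50 nM final) was added. Plates were read at 0 and 15 min, and normalized concentration–response data were fitted to a four-parameter Hill equation.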
# POLK inh: inhibitors of human DNA polymerase kappa; Q9UBT6; purified Pol kappa, fluorescent DNA synthesis assay, 10 min; Potency, µM (doses to about 107 µM), for the others: top-dose activity, negative = inhibition, actives largely listed as inhibitors; 400,000 compounds, 0.53% hits; AID 588579; also: % is scaled to controls: 0 for no effect and ±100 for the full control effect
# Target sequence (Q9UBT6 whole entry, looked up): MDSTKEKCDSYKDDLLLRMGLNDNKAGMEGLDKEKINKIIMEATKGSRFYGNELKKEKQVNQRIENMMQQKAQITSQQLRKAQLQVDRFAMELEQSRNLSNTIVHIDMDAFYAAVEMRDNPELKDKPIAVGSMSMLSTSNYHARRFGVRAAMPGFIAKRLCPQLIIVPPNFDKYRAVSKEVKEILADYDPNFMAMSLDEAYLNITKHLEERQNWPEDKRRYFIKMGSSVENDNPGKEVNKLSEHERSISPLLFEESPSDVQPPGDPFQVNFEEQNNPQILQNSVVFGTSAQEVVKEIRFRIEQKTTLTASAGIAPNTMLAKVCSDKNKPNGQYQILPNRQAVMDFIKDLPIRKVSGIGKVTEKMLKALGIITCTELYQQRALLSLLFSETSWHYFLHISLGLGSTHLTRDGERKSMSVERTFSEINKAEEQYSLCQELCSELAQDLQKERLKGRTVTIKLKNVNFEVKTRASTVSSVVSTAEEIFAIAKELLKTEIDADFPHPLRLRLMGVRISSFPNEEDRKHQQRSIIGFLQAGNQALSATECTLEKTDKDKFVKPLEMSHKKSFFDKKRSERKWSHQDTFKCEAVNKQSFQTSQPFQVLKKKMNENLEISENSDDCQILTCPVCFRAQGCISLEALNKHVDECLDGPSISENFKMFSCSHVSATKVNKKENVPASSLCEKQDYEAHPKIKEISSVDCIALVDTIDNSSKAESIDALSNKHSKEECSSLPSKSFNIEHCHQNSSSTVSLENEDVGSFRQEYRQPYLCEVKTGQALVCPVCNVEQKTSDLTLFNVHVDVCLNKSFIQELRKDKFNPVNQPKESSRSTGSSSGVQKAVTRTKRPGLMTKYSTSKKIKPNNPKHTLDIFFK
#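 Readout: fluorescence, taken kinetically at 0 and 10 min. Conditions: 10 nM Pol kappa, 15 min RT compound preincubation, 50 nM substrate final. Controls: enzyme-free buffer wells.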
# Pol eta inh: blocks human DNA polymerase eta activity | AID 588591 | Q9Y253 | recombinant Pol eta, fluorescent DNA replication assay | Potency, µM (titrated, usually from 114 µM), for inactives: top-dose activity change, negative = inhibition, actives largely listed as inhibitors | 390,000 compounds, 1.2% hits; also: % is scaled to controls: 0 for no effect and ±100 for the full control effect
#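 Pol eta at 10 nM preincubated with compounds 15 min at room temperature; reaction started with fluorescent substrate (50 nM final) and read kinetically at 0 and 10 min.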
# FEN1 inh-2: FEN1 inhibition, cherry-pick retest | shares compounds with FEN1 inh-1 | FEN1 flap cleavage, TAMRA/BHQ2 fluorogenic DNA substrate | Potency, µM, actives largely listed as inhibitors | 880 compounds, 79% hits; also: nearly all actives have a fitted effect of over 60% in size
# Numbers without * were called inactive; ? = inconclusive; / = not tested or not shown; [ ] = dose if it differs, or a comment. Calls follow the shape of the dose curve; as a rule, active = well fitted curve in the direction sought with a large enough effect; inconclusive = small, poorly fitted or top-dose-only effect, or another doubt; inactive = no such curve, though single readings can be large; an effect the other way counts as inactive or inconclusive. Potency is read from the fitted curve at half-maximal effect.
SMILES,WRN helicase inh,Pol iota inh,Pol beta inh,FEN1 inh-1,POLK inh,Pol eta inh,FEN1 inh-2
CCC(=O)N/C(N)=N/c1nc(C)c2cc(OC)ccc2n1,44.3%,-3.3%[58.9 µM],-8.3%,79.4µM*,8.3%,-12.4%,?
CCOC(=O)c1cc(S(=O)(=O)N2CCN(c3cc(C)ccc3C)CC2)[nH]n1,/,-18.2%,3.2%,7.4%,-11.3%[60.1 µM],3.7%,/
Cc1ccccc1-c1nc(-c2ccccn2)no1,7.6%,-8.2%,-0.7%,17.6%,-5.0%,-9.8%,/
N#Cc1cc(N2CCCCC2)c([N+](=O)[O-])cc1C#N,4.1%,-10.7%,2.1%,20.7%,-10.4%[60.1 µM],-5.2%,/
Cc1sc(NC(=O)CSc2nc(O)cc(=O)[nH]2)nc1-c1ccccc1,?,?,-15.7%,50.1µM*,-5.8%,-6.3%,67.5*
C=C1CCN(C(Cc2ccccc2)C(=O)O)S(=O)(=O)c2ccccc21 (stereo unspecified),/,-11.0%,/,-1.7%,5.4%,/,/
CCN(CCCNC(=O)c1cc2c(=O)[nH]c3ccc(C)cc3c2s1)Cc1ccccc1,/,10.9%,7.1%,?,-7.2%,-6.0%,/
Cc1c2c(cc3c1[nH]c1ccccc13)C=NCC2,13.9%[11.6 µM],34.1%,/,50.1µM*,9.2%,-23.7%,37.9*
Cn1c2ccccc2c(=O)c2ccc(Cl)cc21,0.5%,/,/,/,/,-4.3%,/
O=C(O)c1cccc(Cn2c(Cl)c(/C=N/NC(=O)c3ccccc3)sc2=O)c1,-7.5%,7.7%,42.4%,5.9%,-0.5%,?,/
COc1ccccc1OCC(=O)Nc1sc2c(c1C(N)=O)CCC2,-11.5%[11.6 µM],?,/,-11.9%,?,?,/
COc1ccccc1CNC(=O)CCCn1c(=O)c2ccccc2n(Cc2ccc(C)cc2)c1=O,/,-4.9%,25.3%,-6.6%,3.0%,-6.1%,/
CCCCCCCCCC[n+]1cccc2cc(Cl)ccc21,/,9.9%,/,1.7%,5.0%,/,/
O=C(C[n+]1ccccc1Br)c1ccc(F)cc1,/,15.4%,/,-5.2%,8.4%,/,/
CC1Sc2ccc(S(=O)(=O)N3CCC(C(=O)Nc4ccc(Cl)cc4)CC3)cc2NC1=O (stereo unspecified),79.4µM*,?,?,?,?,?,47.8*
CCc1ccc(NCc2cc3ccc(OC)cc3n(CC(=O)Nc3ccc(F)cc3F)c2=O)cc1,/,-6.3%,-28.5%,-0.7%,0.2%,-13.6%,/
O=C(Nc1cccc(Nc2ccccc2)c1)c1cnn2c1NC(=C1CC1)C=C2C(F)F,/,11.3%,/,-5.6%,-14.0%,/,/
Oc1ccccc1/C=N/Nc1nn[nH]n1,6.2%,30.6%,-1.6%,12.7%,5.8%,-4.8%,/
N#C/C(=C\c1ccc(OCc2ccccc2)cc1)C(=O)Nc1ccc(C(=O)O)cc1,-4.0%,?,2.2%,-5.3%,-5.7%,-16.5%,/
CC(OC(=O)c1ccc([N+](=O)[O-])s1)C(=O)NC1CCCCC1C (stereo unspecified),2.0%[11.6 µM],?,/,-19.6%,-20.6%,-17.9%,12*
CN(C)/[N+]([O-])=N/Oc1cc(F)c([N+](=O)[O-])cc1[N+](=O)[O-],/,?,/,?,-18.5%,/,/
Cc1nc(Nc2ccncc2)c2oc3ccccc3c2n1,19.7%[57.1 µM],?,?,44.7µM*,-8.3%,-2.1%,42.6*
CN1CCN(c2cccc(Nc3nn4c(=O)c5ccccc5nc4s3)c2)CC1,/,/,/,/,/,/,42.6*
O=C(Cn1cnc2c(cnn2-c2ccc(F)cc2)c1=O)NCc1ccco1,-1.5%,9.7%,27.2%,6.6%,-2.7%,-15.3%,/
O=c1[nH]c2cnn(-c3ccccc3)c2c(=O)n1O,8.1%[11.6 µM],6.2%,/,0.501µM*,2.3%,?,21.3*
Fc1ccc(Nc2ncnc3c2nc2n3CCCCC2)c(F)c1,/,7.3%,45.7%,-5.4%,-7.9%,-3.8%,/
